In all, about 5,500 compounds went through this assay and about 2,000 (36%) were called active. Inconclusive results (about 18%) are left out. Cut-off read from the data, not from the text of the source: active = normalized growth mostly below about 0.91 (no sharp cut-off); inconclusive = no clear call, values can overlap the other calls; inactive = mostly above about 0.92. Some of the results follow.
Test: chemical genetic growth profiling, strain panel (AID 1159580);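 note: tested at 20 µM; growth read once vehicle control cultures reached saturation at 30 °C; 1 = growth at the plate median or of vehicle wells; lower values mean less growth of the strain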
Conditions: growth OD

Measured: normalized growth

CCC(C)C(=O)c1c(O)c(C)c2oc3c(C)c(O)c(C(=O)C(C)CC)c(O)c3c2c1O (stereo not drawn)
inactive: S. cerevisiae deletion strains, locus YAL021C, strain ccr4, active compounds read low 0.972 | S. cerevisiae deletion strains, locus YAL026C, strain drs2, active compounds read low 0.982 | S. cerevisiae deletion strains, locus YAL030W, strain snc1, active compounds read low 0.983 | S. cerevisiae deletion strains, locus YBL061C, strain skt5, active compounds read low 0.98 | S. cerevisiae deletion strains, locus YBR009C, strain hhf1, active compounds read low 0.977 | S. cerevisiae deletion strains, locus YBR021W, strain FUR4, active compounds read low 1.05 | S. cerevisiae deletion strains, locus YBR023C, strain chs3, active compounds read low 0.971 | S. cerevisiae deletion strains, locus YBR171W, strain sec66, active compounds read low 0.995 | S. cerevisiae deletion strains, locus YBR229C, strain ROT2, active compounds read low 0.996 | S. cerevisiae deletion strains, locus YBR231C, strain swc5, active compounds read low 0.925 | S. cerevisiae deletion strains, locus YBR279W, strain paf1, active compounds read low 0.988 | S. cerevisiae deletion strains, locus YCL011C, strain gbp2, active compounds read low 0.98 | S. cerevisiae deletion strains, locus YCL016C, strain dcc1, active compounds read low 0.973 | S. cerevisiae deletion strains, locus YCL029C, strain bik1, active compounds read low 0.943 | S. cerevisiae deletion strains, locus YCL069W, strain vba3, active compounds read low 1 | S. cerevisiae deletion strains, locus YCR088W, strain abp1, active compounds read low 0.997 | S. cerevisiae deletion strains, locus YDL005C, strain med2, active compounds read low 0.979 | S. cerevisiae deletion strains, locus YDL035C, strain GPR1, active compounds read low 0.953 | S. cerevisiae deletion strains, locus YDL040C, strain nat1, active compounds read low 0.994 | S. cerevisiae deletion strains, locus YDL074C, strain BRE1, active compounds read low 0.949 | S. cerevisiae deletion strains, locus YDL101C, strain DUN1, active compounds read low 0.959 | S. cerevisiae deletion strains, locus YDL134C, strain PPH21, active compounds read low 0.977 | S. cerevisiae deletion strains, locus YDL192W, strain arf1, active compounds read low 0.976 | S. cerevisiae deletion strains, locus YDR001C, strain nth1, active compounds read low 1.01 | S. cerevisiae deletion strains, locus YDR069C, strain doa4, active compounds read low 0.919 | S. cerevisiae deletion strains, locus YDR101C, strain arx1, active compounds read low 0.987 | S. cerevisiae deletion strains, locus YDR150W, strain NUM1, active compounds read low 0.966 | S. cerevisiae deletion strains, locus YDR159W, strain sac3, active compounds read low 0.965 | S. cerevisiae deletion strains, locus YDR162C, strain NBP2, active compounds read low 0.997 | S. cerevisiae deletion strains, locus YDR195W, strain ref2 0.977 | S. cerevisiae deletion strains, locus YDR297W, strain sur2, active compounds read low 0.989 | S. cerevisiae deletion strains, locus YDR318W, strain mcm21, active compounds read low 0.967 | S. cerevisiae deletion strains, locus YDR334W, strain swr1, active compounds read low 1 | S. cerevisiae deletion strains, locus YDR335W, strain msn5, active compounds read low 0.997 | S. cerevisiae deletion strains, locus YDR388W, active compounds read low 0.961 | S. cerevisiae deletion strains, locus YDR392W, strain spt3, active compounds read low 0.921 | S. cerevisiae deletion strains, locus YDR502C, strain sam2, active compounds read low 0.935 | S. cerevisiae deletion strains, locus YEL003W, strain gim4, active compounds read low 0.983 | S. cerevisiae deletion strains, locus YEL037C, strain rad23, active compounds read low 1.01 | S. cerevisiae deletion strains, locus YEL061C, strain CIN8 (second series), active compounds read low 1 | S. cerevisiae deletion strains, locus YEL061C, strain CIN8, active compounds read low 0.97 | S. cerevisiae deletion strains, locus YER015W, strain faa2, active compounds read low 0.983 | S. cerevisiae deletion strains, locus YER016W, strain bim1, active compounds read low 0.996 | S. cerevisiae deletion strains, locus YER110C, active compounds read low 0.975 | S. cerevisiae deletion strains, locus YER111C, strain swi4, active compounds read low 0.984 | S. cerevisiae deletion strains, locus YER155C, strain BEM2 (second series), active compounds read low 0.934 | S. cerevisiae deletion strains, locus YER155C, strain BEM2, active compounds read low 1.02 | S. cerevisiae deletion strains, locus YER167W, strain BCK2, active compounds read low 0.956 | S. cerevisiae deletion strains, locus YFR010W, strain ubp6, active compounds read low 0.978 | S. cerevisiae deletion strains, locus YGL078C, strain dbp3, active compounds read low 0.987 | S. cerevisiae deletion strains, locus YGL167C, strain pmr1, active compounds read low 1 | S. cerevisiae deletion strains, locus YGL173C, strain kem1, active compounds read low 0.97 | S. cerevisiae deletion strains, locus YGL227W, strain vid30, active compounds read low 1 | S. cerevisiae deletion strains, locus YGL240W, strain doc1, active compounds read low 0.949 | S. cerevisiae deletion strains, locus YGL248W, strain PDE1, active compounds read low 0.984 | S. cerevisiae deletion strains, locus YGL253W, strain hxk2, active compounds read low 1 | S. cerevisiae deletion strains, locus YGR135W, strain pre9, active compounds read low 0.941 | S. cerevisiae deletion strains, locus YGR252W, strain gcn5, active compounds read low 1.09 | S. cerevisiae deletion strains, locus YHR013C, strain ard1, active compounds read low 0.969 | S. cerevisiae deletion strains, locus YHR027C, strain rpn1, active compounds read low 0.998 | S. cerevisiae deletion strains, locus YHR030C, strain SLT2, active compounds read low 0.964 | S. cerevisiae deletion strains, locus YHR079C, strain IRE1 (second series), active compounds read low 0.979 | S. cerevisiae deletion strains, locus YHR094C, strain hxt1, active compounds read low 0.999 | S. cerevisiae deletion strains, locus YHR129C, strain ARP1, active compounds read low 0.952 | S. cerevisiae deletion strains, locus YHR142W, strain chs7, active compounds read low 1.02 | S. cerevisiae deletion strains, locus YHR200W, strain rpn10, active compounds read low 0.988 | S. cerevisiae deletion strains, locus YIL066C, strain RNR3, active compounds read low 0.943 | S. cerevisiae deletion strains, locus YIL073C, strain SPO22, active compounds read low 1.01 | S. cerevisiae deletion strains, locus YIL125W, strain kgd1, active compounds read low 0.997 | S. cerevisiae deletion strains, locus YIR030C, strain dcg1, active compounds read low 0.978 | S. cerevisiae deletion strains, locus YJL092W, strain hpr5, active compounds read low 1 | S. cerevisiae deletion strains, locus YJL095W, strain BCK1 (second series), active compounds read low 0.985 | S. cerevisiae deletion strains, locus YJL095W, strain BCK1, active compounds read low 0.882 | S. cerevisiae deletion strains, locus YJL115W, strain asf1, active compounds read low 1.01 | S. cerevisiae deletion strains, locus YJL129C, strain trk1, active compounds read low 1.02 | S. cerevisiae deletion strains, locus YJL134W, strain LCB3, active compounds read low 0.978 | S. cerevisiae deletion strains, locus YJL154C, strain vps35, active compounds read low 1.01 | S. cerevisiae deletion strains, locus YJL164C, strain tpk1, active compounds read low 0.977 | S. cerevisiae deletion strains, locus YJL166W, strain qcr8, active compounds read low 0.983 | S. cerevisiae deletion strains, locus YJL168C, strain set2, active compounds read low 0.983 | S. cerevisiae deletion strains, locus YJL187C, strain SWE1, active compounds read low 0.983 | S. cerevisiae deletion strains, locus YJR043C, strain POL32, active compounds read low 0.936 | S. cerevisiae deletion strains, locus YJR075W, strain HOC1, active compounds read low 0.96 | S. cerevisiae deletion strains, locus YKL068W, active compounds read low 0.965 | S. cerevisiae deletion strains, locus YKL160W, strain elf1, active compounds read low 0.979 | S. cerevisiae deletion strains, locus YKR001C, strain vps1, active compounds read low 0.952 | S. cerevisiae deletion strains, locus YKR026C, strain gcn3, active compounds read low 1.01 | S. cerevisiae deletion strains, locus YKR091W, strain srl3, active compounds read low 0.992 | S. cerevisiae deletion strains, locus YLL001W, strain dnm1, active compounds read low 0.98 | S. cerevisiae deletion strains, locus YLL026W, active compounds read low 0.996 | S. cerevisiae deletion strains, locus YLL041C, strain sdh2, active compounds read low 1.01 | S. cerevisiae deletion strains, locus YLR027C, strain aat2, active compounds read low 0.965 | S. cerevisiae deletion strains, locus YLR102C, strain apc9, active compounds read low 0.98 | S. cerevisiae deletion strains, locus YLR221C, strain rsa3, active compounds read low 0.957 | S. cerevisiae deletion strains, locus YLR258W, strain gsy2, active compounds read low 0.971 | S. cerevisiae deletion strains, locus YLR262C, strain YPT6 (second series), active compounds read low 0.949 | S. cerevisiae deletion strains, locus YLR262C, strain YPT6, active compounds read low 0.773 | S. cerevisiae deletion strains, locus YLR268W, strain sec22, active compounds read low 0.904 | S. cerevisiae deletion strains, locus YLR320W, strain mms22, active compounds read low 0.954 | S. cerevisiae deletion strains, locus YLR330W, strain CHS5, active compounds read low 0.979 | S. cerevisiae deletion strains, locus YLR342W, strain FKS1 (second series), active compounds read low 0.92 | S. cerevisiae deletion strains, locus YLR342W, strain FKS1, active compounds read low 0.968 | S. cerevisiae deletion strains, locus YLR357W, strain rsc2, active compounds read low 0.957 | S. cerevisiae deletion strains, locus YLR370C, strain arc18, active compounds read low 0.983 | S. cerevisiae deletion strains, locus YLR371W, strain rom2, active compounds read low 0.973 | S. cerevisiae deletion strains, locus YLR384C, strain iki3, active compounds read low 0.975 | S. cerevisiae deletion strains, locus YLR418C, strain cdc73, active compounds read low 0.974 | S. cerevisiae deletion strains, locus YML016C, strain PPZ1, active compounds read low 0.974 | S. cerevisiae deletion strains, locus YML032C, strain rad52, active compounds read low 0.94 | S. cerevisiae deletion strains, locus YML120C, strain ndi1, active compounds read low 0.989 | S. cerevisiae deletion strains, locus YML124C, strain tub3, active compounds read low 0.992 | S. cerevisiae deletion strains, locus YMR058W, strain fet3, active compounds read low 0.986 | S. cerevisiae deletion strains, locus YMR078C, strain ctf18, active compounds read low 0.989 | S. cerevisiae deletion strains, locus YMR125W, strain sto1, active compounds read low 0.969 | S. cerevisiae deletion strains, locus YMR129W, active compounds read low 0.981 | S. cerevisiae deletion strains, locus YMR205C, strain PFK2, active compounds read low 0.967 | S. cerevisiae deletion strains, locus YMR223W, strain ubp8, active compounds read low 0.957 | S. cerevisiae deletion strains, locus YMR231W, strain pep5, active compounds read low 0.993 | S. cerevisiae deletion strains, locus YMR263W, strain SAP30, active compounds read low 0.975 | S. cerevisiae deletion strains, locus YMR307W, strain GAS1, active compounds read low 1.09 | S. cerevisiae deletion strains, locus YNL067W, strain RPL9B, active compounds read low 0.964 | S. cerevisiae deletion strains, locus YNL071W, strain lat1, active compounds read low 1 | S. cerevisiae deletion strains, locus YNL153C, strain GIM3, active compounds read low 0.928 | S. cerevisiae deletion strains, locus YNL209W, strain ssb2, active compounds read low 0.982 | S. cerevisiae deletion strains, locus YNL233W, strain BNI4, active compounds read low 0.993 | S. cerevisiae deletion strains, locus YNL248C, strain rpa49, active compounds read low 0.91 | S. cerevisiae deletion strains, locus YNL250W, strain rad50, active compounds read low 0.966 | S. cerevisiae deletion strains, locus YNL271C, strain bni1, active compounds read low 0.987 | S. cerevisiae deletion strains, locus YNL298W, strain CLA4, active compounds read low 0.972 | S. cerevisiae deletion strains, locus YNL307C, strain MCK1, active compounds read low 0.982 | S. cerevisiae deletion strains, locus YNL322C, strain KRE1 (second series), active compounds read low 0.978 | S. cerevisiae deletion strains, locus YNR049C, strain mso1, active compounds read low 0.994 | S. cerevisiae deletion strains, locus YNR052C, strain pop2, active compounds read low 0.966 | S. cerevisiae deletion strains, locus YOL012C, strain htz1 0.792 | S. cerevisiae deletion strains, locus YOL147C, strain pex11, active compounds read low 0.986 | S. cerevisiae deletion strains, locus YOR001W, strain rrp6, active compounds read low 0.954 | S. cerevisiae deletion strains, locus YOR061W, strain CKA2, active compounds read low 0.932 | S. cerevisiae deletion strains, locus YOR069W, strain VPS5, active compounds read low 0.977 | S. cerevisiae deletion strains, locus YOR070C, strain gyp1, active compounds read low 0.966 | S. cerevisiae deletion strains, locus YOR080W, strain dia2, active compounds read low 0.978 | S. cerevisiae deletion strains, locus YOR083W, strain WHI5, active compounds read low 1 | S. cerevisiae deletion strains, locus YOR106W, strain vam3, active compounds read low 0.973 | S. cerevisiae deletion strains, locus YOR136W, strain idh2, active compounds read low 0.986 | S. cerevisiae deletion strains, locus YOR144C, strain elg1, active compounds read low 0.992 | S. cerevisiae deletion strains, locus YOR184W, strain ser1, active compounds read low 0.977 | S. cerevisiae deletion strains, locus YOR265W, strain rbl2, active compounds read low 0.981 | S. cerevisiae deletion strains, locus YOR270C, strain vph1, active compounds read low 0.921 | S. cerevisiae deletion strains, locus YOR290C, strain snf2, active compounds read low 0.967 | S. cerevisiae deletion strains, locus YOR316C, strain cot1, active compounds read low 0.974 | S. cerevisiae deletion strains, locus YPL051W, strain arl3, active compounds read low 0.923 | S. cerevisiae deletion strains, locus YPL078C, strain atp4, active compounds read low 0.992 | S. cerevisiae deletion strains, locus YPL106C, strain sse1, active compounds read low 0.966 | S. cerevisiae deletion strains, locus YPL240C, strain hsp82, active compounds read low 0.995 | S. cerevisiae deletion strains, locus YPL241C, strain CIN2, active compounds read low 0.995 | S. cerevisiae deletion strains, locus YPR119W, strain clb2, active compounds read low 0.99 | S. cerevisiae deletion strains, locus YPR141C, strain kar3, active compounds read low 0.967 | S. cerevisiae deletion strains, locus YPR163C, strain tif3, active compounds read low 0.994 | S. cerevisiae deletion strains, locus YPR167C, strain met16, active compounds read low 0.976 | S. cerevisiae deletion strains, strain wtn01, active compounds read low 0.969 | S. cerevisiae strains, strain wild type, active compounds read low 0.965
active: S. cerevisiae deletion strains, locus YDL185W, strain tfp1, active compounds read low 0.895 | S. cerevisiae deletion strains, locus YDR137W, strain rgp1, active compounds read low 0.813 | S. cerevisiae deletion strains, locus YGL086W, strain mad1, active compounds read low 1.12 [resistant] | S. cerevisiae deletion strains, locus YJL187C, strain SWE1 (second series), active compounds read low 0.767 | S. cerevisiae deletion strains, locus YKL085W, strain MDH1 (second series), active compounds read low 1.11 [resistant] | S. cerevisiae deletion strains, locus YKL085W, strain MDH1, active compounds read low 1.11 [resistant] | S. cerevisiae deletion strains, locus YLR039C, strain RIC1, active compounds read low 0.674 | S. cerevisiae deletion strains, locus YLR058C, strain SHM2, active compounds read low 0.866

— PubChem BioAssay AID1159580 (chemical genetic matrix, 2015)
